Assay outcomes (PubChem)
Gli-Sufu block = antagonists of Gli-Sufu signaling | Sufu-KO-LIGHT fibroblasts, Gli luciferase reporter luminescence | inhibition, % at 5 µM | AID 588413 | 340,000 compounds, 0.74% hits;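 active = inhibition above about 55%, limit read from the data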;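 also: 0% = DMSO-treated cells and 100% = wells with medium but no cells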
NR2F2 inh = NR2F2 (human) inhibition, primary screen | inhibition, % at 8.6 µM | AID 686940 | HEK293T NGFI-A luciferase reporter, luminescence | P24468 | 370,000 compounds, 0.7% hits;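 active = inhibition above a per-plate cutoff, mean inhibition of test wells between control levels plus 3 SD, cut at about 38% in these data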;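 also: cells cotransfected with COUP-TFII expression vector driving the NGFI-A reporter; 0% = median of COUP-TF2 test wells and 100% = reporter-only cells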
Target sequence (P24468 whole entry, looked up): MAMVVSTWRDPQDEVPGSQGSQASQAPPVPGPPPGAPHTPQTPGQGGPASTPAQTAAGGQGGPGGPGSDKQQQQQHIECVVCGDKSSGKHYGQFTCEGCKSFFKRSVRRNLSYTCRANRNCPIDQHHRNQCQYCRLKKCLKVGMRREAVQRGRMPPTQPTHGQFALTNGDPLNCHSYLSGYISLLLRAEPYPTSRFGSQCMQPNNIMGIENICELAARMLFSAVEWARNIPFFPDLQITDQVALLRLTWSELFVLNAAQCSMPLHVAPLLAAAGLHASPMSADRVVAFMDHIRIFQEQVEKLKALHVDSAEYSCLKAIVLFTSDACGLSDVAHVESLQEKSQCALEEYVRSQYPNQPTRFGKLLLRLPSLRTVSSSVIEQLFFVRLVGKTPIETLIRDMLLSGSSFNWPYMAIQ
697 NFkB inh = inhibitors of the PMA/ionomycin-induced NF-kB reporter in 697 B cells; 697 B-cell NF-kB luciferase reporter, 16 h; inhibition, % at 4 µM; 330,000 compounds, 0.33% hits; in the data active = inhibition above about 35%
H9c2 TAG inh = inhibitors of triacylglycerol accumulation; H9c2 cells, Nile Red lipid (TAG) fluorescence; cells loaded with 200 µM oleic acid; inhibition, % at 12.5 µM; 230,000 compounds, 0.66% hits; AID 651582;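 active = pattern-corrected inhibition of lipid staining of at least 50% with the nuclear-stain viability signal not falling by more than 50%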;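 also: 0% = DMSO wells and 100% = triacsin C control wells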
Jurkat NFkB inh = inhibitors of the PMA/ionomycin-induced NF-kB reporter in Jurkat cells. AID 435003. inhibition, % at 4 µM. PMA/ionomycin-induced NF-kB luciferase reporter, luminescence. 330,000 compounds, 0.53% hits; in the data active = inhibition above about 50%
H9c2 protect = myocardial damage modulation in H9c2 cells. H9c2 cardiomyocytes, H2O2 injury protection, ATPLite, 2 h. protection from H2O2 cell death, % at 20 µM. 360,000 compounds, 0.63% hits. AID 588492;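 active = compounds giving at least 50% protection of heart cells from peroxide-induced death in the single-dose screen, raw or plate-pattern-corrected value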;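 also: 0% = DMSO wells with peroxide and 100% = DMSO wells without peroxide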
Gli antag conf = confirmation of Gli-SUFU pathway antagonists. Sufu-KO-LIGHT cells, Gli luciferase reporter, luminescence. inhibition, % at 5 µM. AID 602428. 2,500 compounds, 40% hits. shares compounds with Gli-Sufu block;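 active = mean inhibition at 5 µM reaching about 45%, limit read from the data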;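 also: plate controls were DMSO-treated cells for no effect and wells lacking cells for full effect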
SufuKO cytotox = cytotoxicity counter-screen for Gli-SUFU antagonists. shares compounds with Gli-Sufu block. Sufu-KO-LIGHT cells cytotoxicity, ATP luminescence. cytotoxicity, % at 5 µM. 2,500 compounds, 32% hits. AID 651994;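 active = mean cytotoxicity at 5 µM above about 25%, limit read from the data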;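 also: cells exposed to compound overnight for roughly 16 to 18 hours; plate controls were DMSO wells with cells for no effect and medium without cells for full effect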
Wnt3a counter = Wnt3a reporter inhibition counter-screen. inhibition, % at 6.25 µM. shares compounds with Gli-Sufu block. 2,500 compounds, 20% hits. Wnt-LIGHT cells, Wnt3a-driven luciferase reporter, luminescence. AID 651995;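 active = mean inhibition above about 25%, limit read from the data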
* marks the source's active call; other numbers are inactive results; x = not tested or not shown. An excerpt weighted towards active compounds, which were near 2.6% of everything screened.

SMILES | Gli-Sufu block | NR2F2 inh | 697 NFkB inh | H9c2 TAG inh | Jurkat NFkB inh | H9c2 protect | Gli antag conf | SufuKO cytotox | Wnt3a counter
COc1ccc(C(=O)Nc2ccccn2)cc1S(=O)(=O)N1CCOCC1 | 5.9 | 5.7 | -18.6 | -6.7 | -5.6 | -0.2 | x | x | x
CCc1ccccc1NC(=O)CN(c1cccc(OC)c1)S(C)(=O)=O | 92.2* | 6.3 | -20.8 | 35.4 | -6.8 | -3.7 | 12.9 | 5.8 | -10.6
COc1ccccc1NC(=O)Cn1cc(C(=O)c2ccco2)c2ccccc21 | 56.0* | -11.0 | 11.4 | -10.9 | -5.5 | 6.6 | 69.1* | 38.2* | 30.7*
CC(=O)CC[C@H]1CC[C@]2(CCCN(C(=O)c3ccccc3)C2)O1 | x | -3.8 | x | x | x | x | x | x | x
COc1ccc(-c2cc(-c3nnc(SCC(=O)NC4CCCCC4)n3N)[nH]n2)cc1 | x | -9.3 | x | x | x | x | x | x | x
CCOC(=O)CNC1CC(=O)N(c2ccc(Br)cc2)C1=O (stereo not drawn) | 77.0* | -16.9 | -10.6 | -8.5 | -5.5 | -1.4 | 15.0 | 14.0 | -9.0
CCc1ccc(/C=C2\SC(=S)N(CCCC(=O)Nc3cc(C)on3)C2=O)cc1 | x | 23.7 | x | -4.8 | x | -1.2 | x | x | x
CN(C(=O)CCNC(=O)N1CC(=O)Nc2ccccc21)C1CCCCC1 | 57.2* | 15.0 | -16.2 | x | -0.9 | 1.0 | 15.1 | 20.1 | -10.1
c1cnc2ccc(C(c3nnnn3C3CCCCC3)N3CCN(C4CCCCC4)CC3)cc2c1 (stereo not drawn) | 65.4* | 2.3 | -2.8 | 25.1 | -21.3 | 4.7 | 80.2* | 36.0* | -35.9
CCC(C)N(C(=O)CSc1nnc(-c2cccnc2)n1C1CCCCC1)C(C)CC (stereo not drawn) | x | 12.9 | x | x | x | x | x | x | x
C=CCCN(C(CC(C)C)C(=O)OC)S(=O)(=O)c1cc(Br)ccc1Br (stereo not drawn) | 50.9 | -7.7 | 17.8 | -24.4 | 10.3 | -18.9 | 19.2 | 21.9 | 16.5
Cn1c(=O)c2c(nc(NCc3ccc4c(c3)OCO4)n2Cc2ccc(F)cc2)n(C)c1=O | 53.5 | 7.1 | -12.5 | x | 5.6 | -5.3 | 43.8 | 26.8* | 6.5
Cc1cc(C)nc(/N=C(\N)Nc2ccccc2-c2ccccc2)n1 | 59.7* | 12.2 | -63.1 | -1.0 | 35.0 | -21.4 | 42.8 | 12.0 | -16.1
Cc1ccc(Cl)cc1NC(=O)c1cc2ccccc2cc1O | 60.7* | 22.7 | -14.5 | -0.1 | 13.4 | -22.2 | 70.9* | 26.3* | 56.2*
COc1ccc(S[C@]2(C(=O)N3CCOCC3)CC(=O)N(C(=O)C3CC3)[C@@H]2c2ccc(OC)cc2)cc1 | x | 7.7 | x | x | x | x | x | x | x
CCO[C@H]1OC(C(=O)N2CCOCC2)=C[C@@H](C2CC2)[C@@H]1CCCO | 98.7* | 11.8 | -7.0 | -2.7 | 9.4 | 6.1 | 25.6 | -5.5 | 0.0
CCC(C)[C@H](NC(=O)c1cn(CC)c2cc3c(cc2c1=O)OCO3)C(=O)NCCCn1ccnc1 (stereo partly drawn) | 53.1 | 8.7 | -8.3 | x | 0.8 | -6.6 | 4.7 | -9.4 | 18.1
CCOC(=O)[C@]12CCCCC/C=C\1N(Cc1ccc(OC)cc1)C(=O)[C@H]2CC(=O)NCc1ccc(OC)c(OC)c1 | x | 4.7 | x | x | x | x | x | x | x
O=C(Nc1nc(Cc2ccccc2)c(-c2ccccc2)n1Cc1ccccc1)c1ccccc1 | x | 6.8 | x | x | x | x | x | x | x
CCOC(=O)C1=C(C)N(c2ccccc2)C(=O)C1 | 76.1* | -5.8 | -10.7 | x | -5.5 | -2.0 | 23.9 | 10.8 | 5.7
CCCCCCCC(=O)N[C@H]1CC[C@@]23CCCN2C(=O)CCC[C@H]3[C@H]1C | x | -1.2 | x | x | x | x | x | x | x
CC(=O)C1(C(=O)Nc2cc(C)cc(C)c2)CC(c2ccccn2)=NO1 (stereo not drawn) | x | 10.6 | x | x | x | x | x | x | x
CCOC(=O)c1oc2ccc(S(=O)(=O)n3nc(-c4ccc(Cl)cc4)cc3N)cc2c1C | 54.4 | -8.6 | -61.4 | 6.8 | 37.9 | -27.3 | 8.0 | 18.5 | -10.9
OCCN1CCCC12CCC(c1ccccc1)CC2 (stereo not drawn) | x | -6.9 | x | x | x | x | x | x | x
O=Cc1cn(-c2ccccc2)nc1-c1cccnc1 | 54.2 | -25.6 | 4.4 | 26.0 | 1.1 | 7.8 | 21.4 | 12.2 | 5.1
SMILES | Gli-Sufu block | NR2F2 inh | 697 NFkB inh | H9c2 TAG inh | Jurkat NFkB inh | H9c2 protect | Gli antag conf | SufuKO cytotox | Wnt3a counter
COc1ccc(-c2c(NC(C)=O)n(C)c3ccccc3c2=O)cc1 | 99.6* | 1.3 | 8.0 | x | 6.9 | -1.6 | 10.9 | 22.1 | -21.7
COc1ccc(Cl)cc1C(=O)NNC(=O)CSc1nnc2ccccn12 | 53.1 | 7.1 | 14.8 | -6.6 | -13.8 | -8.5 | 18.1 | 2.0 | 17.8
CCOC(=O)CCCNC(=O)OC1CC2CC1[C@H]1CCCCN1[C@H]2Cc1ccccc1 (stereo partly drawn) | x | -17.5 | x | x | x | x | x | x | x
CC(C)CCOC(=O)C[N+](C)(C)CCOC1CC2CCC1(C)C2(C)C (stereo not drawn) | 77.3* | 8.4 | 2.5 | 1.4 | -0.7 | -14.5 | 72.7* | 23.2 | 23.2
O=C(CNC(=S)N(Cc1ccc(F)cc1)C1CCCCC1)NC1CC1 | 59.3* | 9.3 | -8.0 | x | -5.4 | 1.3 | 19.7 | 2.5 | 0.2
COc1ccc(N(CC(=O)NCc2ccc(F)cc2)C(=O)CCC(=O)Nc2ccccn2)cc1 | 68.9* | -16.3 | -7.8 | x | -28.9 | 0.9 | 15.8 | 22.0 | -25.7
CCCCc1nnc(NC(=O)CSCc2cc(=O)n3c(C)csc3n2)s1 | -2.9 | 9.0 | 13.7 | x | 2.2 | 1.6 | x | x | x
Cc1ccc(C)c(CN2C(=O)COc3ccc(C(=O)c4ccccc4C(=O)O)cc32)c1 | 52.8 | 5.5 | -5.1 | -0.8 | -0.6 | -6.9 | 19.9 | 5.2 | -7.0
COC(=O)C1=C(C)N(Cc2ccc(OC)cc2)C(=O)C1 | -0.9 | -4.8 | -0.7 | x | 0.8 | 4.4 | x | x | x
COc1ccc2c(c1)C(C)=CC(C)(C)N2S(=O)(=O)c1ccc(Br)cc1 | 59.1* | -67.5 | x | 37.1 | x | -17.7 | 58.1* | 57.6* | 17.9
COC(=O)C(C)Sc1nc2c(cnn2-c2ccc(Cl)cc2)c(=O)[nH]1 (stereo not drawn) | 60.1* | 1.5 | -5.1 | x | -8.2 | -2.6 | 16.1 | 7.1 | 1.1
CCC1Sc2ccc(S(=O)(=O)Nc3ccc(OC)cc3)cc2NC1=O (stereo not drawn) | -2.7 | 0.6 | -14.3 | x | -3.8 | -7.5 | x | x | x
COc1ccc(NC(=O)CSc2nc3ccccc3c(=O)[nH]2)cc1S(N)(=O)=O | 57.2* | -33.9 | -1.9 | 21.7 | 1.7 | 12.4 | 2.3 | -9.1 | -16.1
Cc1ccc(CNC(=O)CN(c2ccc(C)cc2)S(=O)(=O)c2c(C)n[nH]c2C)cc1 | 57.2* | -2.7 | -5.3 | x | 3.4 | -3.2 | 26.1 | 8.7 | 37.2*
COc1ccccc1N1CCN(c2ncc(C(=O)N3CCN(c4cccc(Cl)c4)CC3)c3ccccc23)CC1 | 60.6* | 2.7 | -23.0 | x | 29.1 | -18.4 | 67.3* | 23.0 | 23.7
